# Values joined by “and” are separate entries in the source; they are usually repeats but may differ in a detail not shown here. Identical values can stand only once. Unmarked numbers belong to inactive results. Results filed as inconclusive are left out. Active and inactive are the calls of the source. Unless noted, calls follow the shape of the dose curve; as a rule, active = well fitted curve in the direction sought with a large enough effect in the repeat runs; inconclusive = weak or mixed curves; inactive = no such curve, though single readings can be large; an effect the other way counts as inactive or inconclusive.
# Assay: qHTS assay for small molecule disruptors of the mitochondrial membrane potential - cell viability (AID 720634; calls by dose curve; also: nearly all actives have a fitted effect of over 20% in size; also: potency is read from the fitted curve at half-maximal effect;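 as to activity change, negative = cytotoxicity: human HepG2 liver cancer cells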)
# Details: HepG2 viability, ATP luminescence (CellTiter-Glo), 1 h; series mostly up to 83.2 µM; activity change, negative = cytotoxicity: at the top concentration
# Summary of the method: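 Viability of HepG2 cells is scored from ATP content by luminescence; cells are exposed to compound for 1 hr at 37 C and 5% CO2, then dosed with m-MPI dye before the CellTiter-Glo reagent.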
# % is scaled to controls: 0 for no effect and ±100 for the full control effect.
SMILES,"activity change, negative = cytotoxicity",Potency
c1cnc2cc3c(cc2n1)C1CNCC3C1,8.92% [at 95.3 µM],–
NC(N)=NC(=O)Cc1c(Cl)cccc1Cl,2.43%,–
CC(=O)OCC1=C(C(=O)O)N2C(=O)[C@@H](NC(=O)Cc3cccs3)[C@H]2SC1,-16.2%,–
NCCCCCC(=O)O,-10.2% [at 39.1 µM],–
CC1COC(=O)O1 (stereo not drawn),–,inactive
OCC(CO)N[C@H]1C[C@](O)(CO)[C@@H](O)[C@H](O)[C@H]1O,13.6%,–
C=C(C)C1CC=C(C)C(OC(C)=O)C1 (stereo not drawn),–,inactive
C[N+]1([O-])CCOCC1,10.3%,–
Cc1cccc(O)c1C,–,inactive
Cc1cccc([N+](=O)[O-])c1C(=O)O,-2.66%,–
O=C(O)c1cc(Cl)cc(Cl)c1,7.22%,–
c1ccc2n[nH]nc2c1,–,inactive
Nc1cc(Cl)c(-c2cc(Cl)c(N)cc2Cl)cc1Cl,–,48.5 µM (active) and 54.5 µM (active)
CCCNC(C)C(=O)Nc1ccccc1C (stereo not drawn),5.85%,–
OCCN1CCNCC1,–,inactive
C/C=C/c1ccc(OCC)c(O)c1,-7.05%,–
C=CC(=O)OCCCCCCCC,3.86%,–
CC(C)(C)NCC(O)c1cc(O)cc(O)c1 (stereo not drawn),9.93%,–

SMILES,"activity change, negative = cytotoxicity",Potency
CC(=O)OCCOCCOCCOC(C)=O,–,inactive
CNC1(C)C2CCC(C2)C1(C)C (stereo not drawn),5.3%,–
CCC(CO)(CO)COCC(CC)(CO)CO,18.7%,–
CCN1CCCC1CNC(=O)c1cc(S(=O)(=O)CC)c(N)cc1OC (stereo not drawn),9.54%,–
O=C(O)CCc1ccccc1,6.47%,–
Nc1nc2ccccc2[nH]1,–,inactive
COC(=O)c1cccc(C(=O)OC)c1,–,inactive
CCC[C@H](N[C@@H](C)C(=O)N1[C@H](C(=O)O)C[C@@H]2CCCC[C@@H]21)C(=O)OCC,7.75%,–
Cc1occc(=O)c1OC(=O)C(C)C,-1.03%,–
CC(C)C(=O)c1c(C(C)C)nn2ccccc12,10.6%,–
NC(N)=Nc1nc(CSCC/C(N)=N/S(N)(=O)=O)cs1,–,inactive
CO[Si](OC)(OC)c1ccccc1,7.94%,–
CN1C(=O)c2ccc([N+](=O)[O-])cc2C1=O,8.55%,–
CCOc1ccccc1C(N)=O,–,inactive
CC(C)(O)CCC(C)(C)O,-4.8% [at 95.3 µM],–
[Cl][In]([Cl])[Cl],–,inactive
CCn1cc(C(=O)O)c(=O)c2cc(F)c(N3CCNC(C)C3)c(F)c21 (stereo not drawn),–,inactive
O=C(O)CP(=O)(O)O,12.6%,–

# Assay: qHTS assay for small molecule disruptors of the mitochondrial membrane potential (AID 720635); also: potency is read from the fitted curve at half-maximal effect
# Details: HepG2 mitochondrial membrane potential, Mito-MPS dye ratio; series mostly up to 83.2 µM; ratio activity, negative = MMP loss: at the top concentration
# Summary of the method: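 HepG2 cells (2,000/well) attached overnight at 37C, then took compound for 1 hr at 37C, 5% CO2. Mito-MPS dye was added for 30 min; fluorescence was read at 490/535 nm (monomers) and 540/590 nm (aggregates).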
SMILES,"ratio activity, negative = MMP loss",Potency
c1cnc2cc3c(cc2n1)C1CNCC3C1,-13.2% [at 95.3 µM],–
NC(N)=NC(=O)Cc1c(Cl)cccc1Cl,-13.9%,–
CC(=O)OCC1=C(C(=O)O)N2C(=O)[C@@H](NC(=O)Cc3cccs3)[C@H]2SC1,-5.98%,–
NCCCCCC(=O)O,5.01% [at 39.1 µM],–
CC1COC(=O)O1 (stereo not drawn),9.89%,–
OCC(CO)N[C@H]1C[C@](O)(CO)[C@@H](O)[C@H](O)[C@H]1O,19.9%,–
C=C(C)C1CC=C(C)C(OC(C)=O)C1 (stereo not drawn),–,inactive
C[N+]1([O-])CCOCC1,14.4%,–
Cc1cccc(O)c1C,–,inactive
Cc1cccc([N+](=O)[O-])c1C(=O)O,-5.87%,–
O=C(O)c1cc(Cl)cc(Cl)c1,-17.6%,–
c1ccc2n[nH]nc2c1,–,inactive
Nc1cc(Cl)c(-c2cc(Cl)c(N)cc2Cl)cc1Cl,–,9.68 µM (active) and 13.7 µM (active)
CCCNC(C)C(=O)Nc1ccccc1C (stereo not drawn),11.5%,–
OCCN1CCNCC1,8.91% [at 95.3 µM],–
C/C=C/c1ccc(OCC)c(O)c1,–,48.6 µM (active)
C=CC(=O)OCCCCCCCC,6.99%,–
CC(C)(C)NCC(O)c1cc(O)cc(O)c1 (stereo not drawn),-17.2%,–

SMILES,"ratio activity, negative = MMP loss",Potency
CC(=O)OCCOCCOCCOC(C)=O,–,inactive
CNC1(C)C2CCC(C2)C1(C)C (stereo not drawn),14.1%,–
CCC(CO)(CO)COCC(CC)(CO)CO,10.2%,–
CCN1CCCC1CNC(=O)c1cc(S(=O)(=O)CC)c(N)cc1OC (stereo not drawn),12%,–
O=C(O)CCc1ccccc1,9.51%,–
Nc1nc2ccccc2[nH]1,–,inactive
COC(=O)c1cccc(C(=O)OC)c1,–,inactive
CCC[C@H](N[C@@H](C)C(=O)N1[C@H](C(=O)O)C[C@@H]2CCCC[C@@H]21)C(=O)OCC,-4.23%,–
Cc1occc(=O)c1OC(=O)C(C)C,12.6%,–
CC(C)C(=O)c1c(C(C)C)nn2ccccc12,-12.6%,–
NC(N)=Nc1nc(CSCC/C(N)=N/S(N)(=O)=O)cs1,9.83%,–
CO[Si](OC)(OC)c1ccccc1,-21.9%,–
CN1C(=O)c2ccc([N+](=O)[O-])cc2C1=O,–,61.1 µM (active)
CCOc1ccccc1C(N)=O,–,inactive
CC(C)(O)CCC(C)(C)O,-10.8% [at 95.3 µM],–
[Cl][In]([Cl])[Cl],5.98%,–
CCn1cc(C(=O)O)c(=O)c2cc(F)c(N3CCNC(C)C3)c(F)c21 (stereo not drawn),–,inactive
O=C(O)CP(=O)(O)O,12.2%,–

# Assay: qHTS assay to test for compound auto fluorescence at 590 nm (red) in HepG2 cells (AID 720674)
# Details: HepG2 autofluorescence, red 540/590 nm, 1 h; series mostly up to 91.3 µM; fluorescence, relative to Rose Bengal: at the top concentration
# Summary of the method: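 Intrinsic compound fluorescence in the red window (Ex/Em 540/590 nm) is measured in attached HepG2 cells exposed for 1 hr, DMSO vehicle as baseline, benchmarked to Rose Bengal sodium.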
SMILES,"fluorescence, relative to Rose Bengal",outcome
c1cnc2cc3c(cc2n1)C1CNCC3C1,-0.105% [at 95.7 µM],–
NC(N)=NC(=O)Cc1c(Cl)cccc1Cl,0.197% [at 46 µM],–
CC(=O)OCC1=C(C(=O)O)N2C(=O)[C@@H](NC(=O)Cc3cccs3)[C@H]2SC1,0.52% [at 46 µM],–
NCCCCCC(=O)O,-0.673% [at 18.6 µM],–
CC1COC(=O)O1 (stereo not drawn),–,inactive
OCC(CO)N[C@H]1C[C@](O)(CO)[C@@H](O)[C@H](O)[C@H]1O,0.334% [at 46 µM],–
C=C(C)C1CC=C(C)C(OC(C)=O)C1 (stereo not drawn),–,inactive
C[N+]1([O-])CCOCC1,-0.202%,–
Cc1cccc(O)c1C,–,inactive
Cc1cccc([N+](=O)[O-])c1C(=O)O,0.225%,–
O=C(O)c1cc(Cl)cc(Cl)c1,0.0948%,–
c1ccc2n[nH]nc2c1,–,inactive
Nc1cc(Cl)c(-c2cc(Cl)c(N)cc2Cl)cc1Cl,–,inactive
CCCNC(C)C(=O)Nc1ccccc1C (stereo not drawn),-0.307% [at 46 µM],–
OCCN1CCNCC1,–,inactive
C/C=C/c1ccc(OCC)c(O)c1,-0.0092%,–
C=CC(=O)OCCCCCCCC,-0.023%,–
CC(C)(C)NCC(O)c1cc(O)cc(O)c1 (stereo not drawn),-0.108% [at 46 µM],–

SMILES,"fluorescence, relative to Rose Bengal",outcome
CC(=O)OCCOCCOCCOC(C)=O,–,inactive
CNC1(C)C2CCC(C2)C1(C)C (stereo not drawn),0.0356% [at 46 µM],–
CCC(CO)(CO)COCC(CC)(CO)CO,-0.829%,–
CCN1CCCC1CNC(=O)c1cc(S(=O)(=O)CC)c(N)cc1OC (stereo not drawn),0.0204% [at 46 µM],–
O=C(O)CCc1ccccc1,-0.0796%,–
Nc1nc2ccccc2[nH]1,–,inactive
COC(=O)c1cccc(C(=O)OC)c1,–,inactive
CCC[C@H](N[C@@H](C)C(=O)N1[C@H](C(=O)O)C[C@@H]2CCCC[C@@H]21)C(=O)OCC,0.109% [at 46 µM],–
Cc1occc(=O)c1OC(=O)C(C)C,-0.0598%,–
CC(C)C(=O)c1c(C(C)C)nn2ccccc12,0.144% [at 46 µM],–
NC(N)=Nc1nc(CSCC/C(N)=N/S(N)(=O)=O)cs1,–,inactive
CO[Si](OC)(OC)c1ccccc1,0.0374%,–
CN1C(=O)c2ccc([N+](=O)[O-])cc2C1=O,0.0171%,–
CCOc1ccccc1C(N)=O,–,inactive
CC(C)(O)CCC(C)(C)O,0.067% [at 95.7 µM],–
[Cl][In]([Cl])[Cl],–,inactive
CCn1cc(C(=O)O)c(=O)c2cc(F)c(N3CCNC(C)C3)c(F)c21 (stereo not drawn),–,inactive
O=C(O)CP(=O)(O)O,-0.329% [at 46 µM],–

# — PubChem BioAssay (Tox21)
